# Assay results published in PubChem BioAssay AID504467 (National Center for Advancing Translational Sciences (NCATS), 2011).
# The campaign covered roughly 330,000 compounds. About 7,700 (2.3%) were called active. About 26% were inconclusive and are not listed. Calls come from the whole dose curve; as a rule, active = well fitted inhibition curve with a large enough effect; inconclusive = small, poorly fitted or top-dose-only effect, or effect the other way; inactive = flat fitted curve, though single readings scatter. The full list was thinned out, with actives kept by preference.
# Assay: qHTS screen for small molecules that inhibit ELG1-dependent DNA repair in human embryonic kidney (HEK293T) cells expressing luciferase-tagged ELG1; note: nearly all actives have a fitted effect of over 55% in size
# Details: HEK293T ELG1-luciferase reporter, luminescence, 16 h, DNA damage induced by 5-fluorouridine; series mostly up to 46.1 µM; activity change, negative = inhibition: at the top concentration
# Outline: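 In this reporter screen, reduction of luminescence relative to DMSO vehicle indicated activity. Compounds and 5-fluorouridine were added together to 2,000 cells per well, incubated for 16 hr at 37 °C, then developed with ONE-Glo.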
# % is set by controls: 0 for no effect and ±100 for the full control effect; potency is the fitted concentration of half-maximal effect.
Structure (SMILES),"activity change, negative = inhibition",Potency
COc1cc(OC)cc(-c2c(-c3cccs3)c3cc(-c4ccc(OC)cc4F)ccc3n2C)c1,2.8% (inactive),–
O=[N+]([O-])c1ccc(N2CCN(c3ccc(O)cc3)CC2)c(Cl)c1,–,23.1 µM (active)
NS(=O)(=O)c1ccc(CCNc2nc(C(F)(F)F)nc3ccccc23)cc1,–,11.6 µM (active)
CC(CCc1ccccc1)NC(=O)c1cnc(Cl)c(Cl)c1 (configuration not stated),-6.26% (inactive),–
Cc1ccc2c(c1)C1CN(C)CCC1N2S(=O)(=O)c1cccc(F)c1 (configuration not stated),10.5% (inactive),–
CN(C)C1=NC[C@H](Cc2ccccc2)N1CCc1ccc(F)cc1,-5.08% (inactive),–
Cc1nn(CC(=O)N2CCCCC2)c(=O)c2nn(-c3ccccc3)c(C)c12,-1% (inactive),–
COc1ccc(-c2nn(-c3ccccc3)cc2C(=O)Nc2nc(CC(C)=O)ns2)cc1,-25.3% (inactive),–
CCN(CC(=O)Nc1cc(Cl)ccc1C)C(=O)Cn1c(=O)cnc2ccccc21,-0.672% (inactive),–
O=C1C=CN2CCCC2CC1 (configuration not stated),3.43% (inactive),–
COc1ccc(OC)c(CNC(=O)Cn2nc(C)c3c(C)n(-c4ccc(C)cc4)nc3c2=O)c1,–,8.2 µM (active)
Cc1ccccc1SCC(=O)OCC(=O)N1CC(=O)Nc2ccccc21,0% (inactive),–
CC(C)(C)c1ccc(NC(=O)NCc2ccco2)cc1,29.5% (inactive),–
CC(=O)N1c2ccc(S(=O)(=O)N3CCC(C(=O)N4CCN(c5ccccc5)CC4)CC3)cc2CC1C (configuration not stated),-10.6% (inactive),–
Cc1nc(N2CCN(c3ccccn3)CC2)c2c(C)c(C(=O)Nc3ccc(F)c(Cl)c3)sc2n1,–,3.26 µM (active)
Cn1c(=O)c2c(ncn2CCc2ccccc2)n(C)c1=O,8.66% (inactive),–
COc1ccc(CCNC(=O)C(=O)Nc2ccc3nc4n(c(=O)c3c2)CCCCC4)cc1OC,–,20.6 µM (active)
CN1C2CCC1CC(NC(=O)c1ccc([N+](=O)[O-])cc1)C2 (configuration not stated),2.06% (inactive),–
COc1ccccc1N1CCN(C(=O)c2ccc(S(=O)(=O)N3CCCCC3)cc2)CC1,-21.4% (inactive),–
COc1ccc(-c2nnc(NC(=O)CS(=O)(=O)c3ccc(Cl)cc3)o2)c(OC)c1,1.46% (inactive),–
COc1ccc(NC(=O)c2cccc(NC(=O)c3ccco3)c2)c(OC)c1,–,18.4 µM (active)

Structure (SMILES),"activity change, negative = inhibition",Potency
CC(=O)c1ccc(N2CCN(C(=O)c3ccc(Cl)c(S(=O)(=O)NC4CC4)c3)CC2)c(F)c1,-29.7% (inactive),–
C#CCOCCOCCOCCNc1nc(N2CCN(C(=O)[C@H](CCC(=O)O)n3cc(CN)nn3)CC2)nc(N2CCN(C(=O)[C@H](CCC(=O)O)n3cc(CN)nn3)CC2)n1,7.9% (inactive),–
COC(=O)c1cccc(C(=O)N2CCC(CCC(=O)NCc3ccc(F)cc3)CC2)c1,-2.27% (inactive),–
COc1cc(C2CC(=O)c3cnc(NC(C)=O)nc3C2)cc(OC)c1OC (configuration not stated),12.5% (inactive),–
Cc1cnc(C(=O)N2CCCC(N3CCN(c4ccccc4F)CC3)C2)cn1 (configuration not stated),0.472% (inactive),–
CC(=O)Nc1ccc(C(=O)Nc2cccc(S(=O)(=O)NC3=NCCC3)c2)cc1,1.78% (inactive),–
Cc1ccc(S(=O)(=O)Nc2nc3ccccc3s2)cc1[N+](=O)[O-],0.096% (inactive),–
COc1ccc(C(=O)NCc2ccc(Cl)cc2)cc1S(=O)(=O)N1CCCC1,-24.7% (inactive),–
COC(=O)C1CCN(C(=O)NC2CC(=O)N(c3ccc4c(c3)OCCO4)C2)CC1 (configuration not stated),5.95% (inactive),–
O=C(CSc1ccccc1)Nc1cccc(S(=O)(=O)N2CCCCC2)c1,1.06% (inactive),–
O=C(CCCCCn1c(=S)[nH]c2cc3c(cc2c1=O)OCO3)N1CCN(c2ccc(F)cc2)CC1,2.97% (inactive),–
CC1(C)C[C@H]2C3=CCC4[C@@]5(C)CC[C@H](O)[C@](C)(CO)C5CC[C@@]4(C)[C@]3(C)C[C@@H](O)[C@@]2(CO)[C@@H](O)[C@@H]1O (some centres not stated),-2.62% (inactive),–
CC(C)c1ccc(Cc2nnc(NCCCO)[nH]c2=O)cc1,-0.109% (inactive),–
Cc1ccc(C(=O)OCC(=O)NCc2cc(C)c(O)c(C)c2)cc1S(=O)(=O)N1CCCCC1,–,7.3 µM (active)
CC1CCCCC1NC(=O)NC(=O)COC(=O)C1=NN(c2ccccc2)C(=O)CC1 (configuration not stated),20.6% (inactive),–
O=C(c1cccs1)N(Cc1cc2ccccc2[nH]c1=O)CC1CCCO1 (configuration not stated),18.7% (inactive),–
CC(C)(C)OC(=O)C[C@@H]1C/C=C\C[C@@H](CC(=O)N[C@H](CO)Cc2ccccc2)C(=O)NCCOC1=O,0.537% (inactive),–
O=C(NN=Cc1ccc(N2CCOCC2)cc1)c1cc2ccccc2cc1O,0% (inactive),–
COc1cc(CNCc2ccc3c(c2)OCO3)c([N+](=O)[O-])cc1OC,-3.68% (inactive),–
O=C(CN(c1ccc2c(c1)OCCO2)S(=O)(=O)c1ccccc1)Nc1ccc2c(c1)OCO2,–,9.2 µM (active)
CCOC(=O)N1CCN(Cc2nc3c(c(=O)n(C)c(=O)n3C)n2Cc2ccccc2)CC1,–,10.3 µM (active)

Structure (SMILES),"activity change, negative = inhibition",Potency
COC(=O)COc1ccc2oc(=O)cc(C)c2c1,5.41% (inactive),–
Cc1ccc(C)c(N2CCN(C(=O)CCCCCn3c(=S)[nH]c4ccc(N5CCOCC5)cc4c3=O)CC2)c1,–,5.8 µM (active)
COc1ccc(NS(=O)(=O)c2ccc(C)c(C(=O)NCC(c3cccs3)N3CCOCC3)c2)cc1 (configuration not stated),8.71% (inactive),–
Cc1cc(C(=O)Nc2c(C)nn(Cc3ccccc3)c2C)on1,3.72% (inactive),–
NC(=O)c1nsc(C(=O)N(CC(=O)NCc2ccc(F)cc2)Cc2ccco2)c1N,11.5% (inactive),–
O=C(Nc1cc(C(F)(F)F)ccc1Cl)c1cc(C2CC2)on1,2.26% (inactive),–
CC(=O)Nc1cccc(OCC(=O)/C=C2\N(C)c3ccccc3C2(C)C)c1,–,18.3 µM (active)
Cc1nc2ccccc2c(=O)n1Cc1ccc([N+](=O)[O-])cc1,3.4% (inactive),–
O=C(NNS(=O)(=O)c1ccc([N+](=O)[O-])cc1)C1CCCCC1,-10.3% (inactive),–
Cc1cccc(OCC(O)CN2CCN(S(=O)(=O)c3ccc(C)cc3C)CC2)c1 (configuration not stated),–,11.6 µM (active)
CC(=O)c1ccc(S(=O)(=O)N2CCC3(CC2)OCCO3)cc1,1.56% (inactive),–
CCOC(=O)C1=C(C)N=c2s/c(=C\C(=O)OC)c(=O)n2C1c1ccc(OC)cc1 (configuration not stated),7.84% (inactive),–
COc1ccc(N2CCN(c3ccc([N+](=O)[O-])cc3Cl)CC2)cc1,-2.92% (inactive),–
O=C1OC[C@@H]2CCCN2C(=O)[C@H](CC(=O)N(CCO)Cc2ccccc2)C/C=C\CC[C@@H]1Cc1ccc(F)cc1,7.5% (inactive),–
Cn1cc(C(=O)c2ccc(Cl)cc2Cl)cc1C(=O)NN,0.667% (inactive),–
COCCOC(=O)c1[nH]c2c(c1C)C(=O)CC(c1ccc(OC)cc1)C2 (configuration not stated),-3.68% (inactive),–
COc1cccc(/C=N/Nc2cc(C)nc(-c3ccccc3O)n2)c1O,–,5.8 µM (active)
Cc1cccc(NC(=O)Nc2ccc(OCc3ccccc3)cc2)n1,14.9% (inactive),–
CCN(c1ccccc1)S(=O)(=O)c1cc(C(=O)NCc2ccccn2)ccc1C,-4.44% (inactive),–
CCOC(=O)C1CCN(c2ncnc3c2oc2ccc(Br)cc23)CC1,24% (inactive),–
